A word on the inhibition: it is the drop in the measured response relative to a control, in per cent.

About 4,400 (1.3%) of roughly 330,000 compounds were called active.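 Rule for the calls: active = growth inhibition of the mutant yeast at or above 50%; inactive = the rest.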 The sample as a whole holds a higher share of actives than the screen did.

Consider 15 compounds from PubChem BioAssay AID463212 (Sanford-Burnham Center for Chemical Genomics, 2010).

A short description of the experiment: growth inhibition of tim23-1 ts yeast – luminescence, uHTS, primary screen (AID 463212).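 Note: temperature-sensitive mutant grown at 25 °C; plate controls were DMSO-treated mutant yeast for no effect and medium wells lacking yeast for full effect.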 The note with it: S. cerevisiae tim23-1 growth, BacTiter-Glo luminescence, 24 h; at 20 µM; hits give high values.
As to `COc1cccc(CN2CCCC(C(=O)c3ccccc3SC)C2)c1O` (stereo not given), the inhibition is 8.13% (inactive). Next, `Cc1cc2ccccn2c1C(C[N+](=O)[O-])c1c(F)cccc1Cl` (stereo not given): 69.2% (active); `O=c1c2ccccc2nc(-c2ccc(Cl)cc2Cl)n1-c1ccncc1`: 35.9% (inactive); `COc1ccc(N2C(=O)/C(=C/c3ccco3)C(=O)NC2=S)cc1`: 11.6% (inactive).

Regarding `CC(=O)N1CN2CN(C(C)=O)CC(C(=O)c3ccc(Br)cc3)(C2)C1`, the inhibition is 0.81% (inactive). Regarding `COP(=O)(OC)C(NC(=O)c1ccc(C)cc1)C(Cl)(Cl)Cl` (stereo not given), the inhibition was -17.8% (inactive). Take `Cc1ccc(-c2nc3ccccc3c(=O)n2-c2ccc(Br)cn2)cc1`: the inhibition is 52.7% (active). Next, `COC(=O)C1=C(c2cc3ccccc3s2)C[C@@H]2CC[C@H]1N2C(=O)NCc1cccc2ccccc12`: 34.5% (inactive). The figure for `CCC(C)n1c(O)c(/C=N/Nc2nc3c(c(=O)n(C)c(=O)n3C)n2C)c(=O)[nH]c1=S` (stereo not given) is 1.46% (inactive); for `COC(=O)C1=C(c2ccc(Cl)c(C(F)(F)F)c2)C[C@@H]2CC[C@H]1N2C(=O)NC(C)C` it is 21.8% (inactive); for `O=C1NC(=O)N(c2ccccc2)C(=O)/C1=C/c1ccc([N+](=O)[O-])s1` it is 41.2% (inactive). The figure for `O=c1c2ccccc2nc(-c2ccco2)n1-c1ccc(Br)cn1` is 29% (inactive); for `O=c1c2ccccc2nc(-c2ccccc2)n1-c1ccccn1` it is 14.3% (inactive); for `COc1cccc(N2C(=O)NC(=O)/C(=C\c3ccc([N+](=O)[O-])s3)C2=O)c1` it is 50.5% (active).

Turning to `COC(=O)C1=C(c2ccc(F)cc2OCc2ccccc2)C[C@@H]2CC[C@H]1N2C(=O)NCc1ccc(C(C)(C)C)cc1`, the inhibition is 19.7% (inactive).
